Assay results taken from PubChem BioAssay (EPA / NIEHS).
Where “and” joins values, the source holds several entries; their conditions need not be identical. Equal values may be shown once. Calls of active or inactive are those of the source. The calls were made as follows: active = hit-call score of the fitted dose curve at least 0.9, where 1 is the maximum; inactive = score below 0.9.

Experiments:
[1] = read-out: Interleukin-6 (IL6), IL6 (gene 3569); assay: BSK_CASM3C_IL6: BioMAP Diversity Plus: CASM3C Assay for Interleukin-6 (IL6) Biomarker Activity for (AID 2283040); settings: primary human coronary artery smooth muscle cells; actives raise or lower the signal
[2] = read-out: Tissue plasminogen activator (tPA), PLAT (gene 5327); assay: BSK_BE3C_tPA: BioMAP Diversity Plus: BE3C Assay for Tissue plasminogen activator (tPA) Biomarker Activity (AID 2283041); settings: primary human bronchial epithelial cells; actives raise or lower the signal
Method in brief: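 ELISA read-out of tPA on human primary bronchial epithelial cells, 24 h post-dosing; bidirectional fit vs DMSO negative control/baseline.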

[3] = read-out: Interleukin-8 (IL8), CXCL8 (gene 3576); assay: BSK_CASM3C_IL8: BioMAP Diversity Plus: CASM3C Assay for Interleukin-8 (IL8) Biomarker Activity (AID 2283042); settings: primary human coronary artery smooth muscle cells; actives raise or lower the signal;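 also: IL-8 protein level quantified by ELISA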
[4] = read-out: Human Leukocyte Antigen - DR isotype (HLADR), HLA-DRA (gene 3122); assay: BSK_CASM3C_HLADR: BioMAP Diversity Plus: CASM3C Assay for Human Leukocyte Antigen - DR isotype (HLADR) Biomarker Activity (AID 2283043); settings: primary human coronary artery smooth muscle cells; actives raise or lower the signal;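 also: cell-surface HLA-DR protein level quantified by ELISA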
[5] = read-out: Macrophage colony-stimulating factor (MCSF), CSF1 (gene 1435); assay: BSK_CASM3C_MCSF: BioMAP Diversity Plus: CASM3C Assay for Macrophage colony-stimulating factor (MCSF) Biomarker Activity (AID 2283044); settings: primary human coronary artery smooth muscle cells; actives raise or lower the signal;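 also: M-CSF protein amount quantified by ELISA after 24 h exposure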
[6] = read-out: Low-density lipoprotein receptor (LDLR), LDLR (gene 3949); assay: BSK_CASM3C_LDLR: BioMAP Diversity Plus: CASM3C Assay for Low-density lipoprotein receptor (LDLR) Biomarker Activity (AID 2283045); settings: primary human coronary artery smooth muscle cells; actives raise or lower the signal;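 also: LDLR protein level on the cell surface quantified by ELISA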
[7] = read-out: Monocyte Chemoattractant Protein-1 (MCP1), CCL2 (gene 6347); assay: BSK_CASM3C_MCP1: BioMAP Diversity Plus: CASM3C Assay for Monocyte Chemoattractant Protein-1 (MCP1) Biomarker Activity (AID 2283046); settings: primary human coronary artery smooth muscle cells; actives raise or lower the signal;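 also: MCP-1 level quantified by ELISA 24 h after dosing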
[8] = BSK_CASM3C_Proliferation: Cell Proliferation Assessment in the BioMAP Diversity Plus: CASM3C Assay (AID 2283047); settings: primary human coronary artery smooth muscle cells;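 also: sulforhodamine B total protein stain as relative cell number at 560 nm; sub-confluent cells exposed 48 h before staining; fitted both ways against DMSO so gain or loss of cell number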
[9] = read-out: Monokine induced gamma interferon (MIG), CXCL9 (gene 4283); assay: BSK_CASM3C_MIG: BioMAP Diversity Plus: CASM3C Assay for Monokine induced gamma interferon (MIG) Biomarker Activity (AID 2283048); settings: primary human coronary artery smooth muscle cells; actives raise or lower the signal;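 also: MIG protein level measured by ELISA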
[10] = read-out: serum amyloid A (SAA), SAA1 (gene 6288); assay: BSK_CASM3C_SAA: BioMAP Diversity Plus: CASM3C Assay for serum amyloid A (SAA) Biomarker Activity (AID 2283049); settings: primary human coronary artery smooth muscle cells; actives raise or lower the signal;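 also: SAA protein level quantified by ELISA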
[11] = BSK_CASM3C_SRB: Viability Assessment in the BioMAP Diversity Plus: CASM3C Assay (AID 2283050); settings: primary human coronary artery smooth muscle cells;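 also: total protein by SRB staining as cytotoxicity measure in parallel cultures; cells exposed to compound for 24 h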
[12] = read-out: Thrombomodulin, THBD (gene 7056); assay: BSK_CASM3C_Thrombomodulin: BioMAP Diversity Plus: CASM3C Assay for Thrombomodulin Biomarker Activity (AID 2283051); settings: primary human coronary artery smooth muscle cells; actives raise or lower the signal;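 also: thrombomodulin protein level measured by ELISA 24 h after dosing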
[13] = read-out: Tissue Factor, F3 (gene 2152); assay: BSK_CASM3C_TissueFactor: BioMAP Diversity Plus: CASM3C Assay for Tissue Factor Biomarker Activity (AID 2283052); settings: primary human coronary artery smooth muscle cells; actives raise or lower the signal;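 also: cell surface tissue factor protein level read by ELISA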
[14] = read-out: Interferon-gamma inducible Protein 10 (IP10), CXCL10 (gene 3627); assay: BSK_hDFCGF_IP10: BioMAP Diversity Plus: hDFCGF Assay for Interferon-gamma inducible Protein 10 (IP10) Biomarker Activity (AID 2283053); settings: primary human foreskin fibroblasts; actives raise or lower the signal
Method in brief: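 ELISA read-out of IP-10 (CXCL10) from primary human skin fibroblasts, 24 h after compound addition. Gain or loss of signal versus DMSO baseline, bidirectional curve fitting.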

[15] = read-out: Urokinase-type plasminogen activator receptor (uPAR), PLAUR (gene 5329); assay: BSK_CASM3C_uPAR: BioMAP Diversity Plus: CASM3C Assay for Urokinase-type plasminogen activator receptor (uPAR) Biomarker Activity (AID 2283054); settings: primary human coronary artery smooth muscle cells; actives raise or lower the signal;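 also: cell-surface uPAR protein level quantified by ELISA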
[16] = read-out: Vascular cell adhesion molecule 1 (VCAM1), VCAM1 (gene 7412); assay: BSK_CASM3C_VCAM1: BioMAP Diversity Plus: CASM3C Assay for Vascular cell adhesion molecule 1 (VCAM1) Biomarker Activity (AID 2283055); settings: primary human coronary artery smooth muscle cells; actives raise or lower the signal;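 also: VCAM-1 protein level quantified by ELISA on the cells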
[17] = read-out: Collagen III, COL3A1 (gene 1281); assay: BSK_hDFCGF_CollagenIII: BioMAP Diversity Plus: hDFCGF Assay for Collagen III Biomarker Activity (AID 2283056); settings: primary human foreskin fibroblasts; actives raise or lower the signal
Method in brief: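 Cells: human foreskin fibroblasts, primary. Dosing followed by 24 h incubation, then ELISA for collagen III. Both increases and decreases scored relative to DMSO.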

[18] = read-out: Epidermal growth factor receptor (EGFR), EGFR (gene 1956); assay: BSK_hDFCGF_EGFR: BioMAP Diversity Plus: hDFCGF Assay for Epidermal growth factor receptor (EGFR) Biomarker Activity (AID 2283057); settings: primary human foreskin fibroblasts; actives raise or lower the signal
Method in brief: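 ELISA readout of EGFR on human dermal fibroblasts (primary foreskin cells), 24 h post-dosing; bidirectional curve fit vs DMSO baseline, gain or loss of signal scored.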

[19] = read-out: Interleukin-8 (IL8), CXCL8 (gene 3576); assay: BSK_hDFCGF_IL8: BioMAP Diversity Plus: hDFCGF Assay for Interleukin-8 (IL8) Biomarker Activity (AID 2283058); settings: primary human foreskin fibroblasts; actives raise or lower the signal
Method in brief: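 IL-8 levels from compound-treated primary human fibroblasts were read by ELISA at 24 h, with DMSO serving as baseline for bidirectional fitting.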

[20] = BSK_hDFCGF_Proliferation: Cell Proliferation Assessment in the BioMAP Diversity Plus: hDFCGF Assay (AID 2283059); settings: primary human foreskin fibroblasts;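 also: curves fitted for both rise and fall of signal versus DMSO baseline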
Method in brief: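 Steps: dose primary human dermal fibroblasts (foreskin); […] fix in 10% TCA; stain with 0.1% SRB; read 560 nm; fit gain or loss of signal against DMSO.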

Measured: AC50

COC(=O)CCC(F)(F)C(F)(F)C(F)(F)C(F)(F)F
inactive: all assays above

FC(F)(F)C(F)(F)C(F)(F)CI
inactive: all assays above

OCCCC(F)(F)C(F)(F)C(F)(F)F
inactive: all assays above

Cc1ccc(S(=O)(=O)OCC(F)(F)C(F)(F)C(F)(F)C(F)(F)C(F)(F)C(F)F)cc1
inactive: all assays above

FC1CC(F)(F)C(F)(F)C1(F)F (stereo not given)
inactive: all assays above

FC(F)(F)C(F)(F)C(F)(F)C(F)(F)C(F)(F)C(F)(F)CCS
inactive: all assays above

O=C(O)C(F)(F)C(F)(F)F
inactive: all assays above

Nc1ccc([N+](=O)[O-])cc1O
active: [12] 20 µM | [20] 11.1 µM
inactive: all other assays above

CO[Si](OC)(c1ccccc1)c1ccccc1
active: [1] 31.5 µM | [4] 39.1 µM | [5] 33.2 µM | [6] 30.8 µM | [7] 36.7 µM | [8] 34.2 µM | [10] 30.9 µM | [11] 31.1 µM | [13] 30.7 µM | [15] 29.5 µM | [16] 35.7 µM | [17] 32 µM | [20] 28.1 µM
inactive: [2] | [3] | [9] | [12] | [14] | [18] | [19]

CCc1ccc(C(c2ccc(CC)cc2)C(Cl)Cl)cc1
active: [2] 14.1 µM | [13] 5.97 µM | [14] 26.2 µM | [17] 20 µM | [20] 4.45 µM
inactive: all other assays above

OCC(F)(F)C(F)(F)C(F)(F)F
inactive: all assays above

CC(C)(C)C(=O)CC(=O)C(F)(F)C(F)(F)C(F)(F)F
inactive: all assays above

NC(=O)C(F)(F)C(F)(F)C(F)(F)C(F)(F)F
inactive: all assays above

CCCCCCCOC(=O)c1ccccc1C(=O)OCCCCCCC
inactive: all assays above

O=C(O)C(F)(F)C(F)(F)C(F)(F)C(F)(F)F
inactive: all assays above

C#C[C@]1(O)CC[C@H]2[C@@H]3CCc4cc(OC)ccc4[C@H]3CC[C@@]21C
active: [8] 0.253 µM | [13] 0.016 µM | [17] 0.00348 µM | [18] 0.016 µM | [20] 4.67 µM
inactive: all other assays above

OCC(F)(F)C(F)(F)C(F)(F)C(F)(F)C(F)(F)C(F)(F)F
active: [8] 46.6 µM and 54.9 µM | [14] 55.1 µM and 41.2 µM | [17] 30 µM and 49.7 µM | [20] 56.1 µM and 54.4 µM
inactive: all other assays above
